Results taken from PubChem BioAssay (EPA / NIEHS).
Records with an inconclusive call do not appear. Active and inactive are the calls of the source. Rule for the calls: active = hit-call score of the fitted dose curve at least 0.9, where 1 is the maximum; inconclusive = response in the unintended direction; inactive = score below 0.9.

What follows are compounds tested against human Retinoid X Receptor beta (RXRb), RXRB (gene 6257) (UniProt P28702) (assay: ATG_RXRb_TRANS: Attagene TRANS-FACTORIAL HepG2 Assay for human Retinoid X Receptor beta (RXRb) (AID 2283013)).
Chain of human Retinoid X Receptor beta (RXRb), RXRB (gene 6257) (P28702 whole entry, looked up): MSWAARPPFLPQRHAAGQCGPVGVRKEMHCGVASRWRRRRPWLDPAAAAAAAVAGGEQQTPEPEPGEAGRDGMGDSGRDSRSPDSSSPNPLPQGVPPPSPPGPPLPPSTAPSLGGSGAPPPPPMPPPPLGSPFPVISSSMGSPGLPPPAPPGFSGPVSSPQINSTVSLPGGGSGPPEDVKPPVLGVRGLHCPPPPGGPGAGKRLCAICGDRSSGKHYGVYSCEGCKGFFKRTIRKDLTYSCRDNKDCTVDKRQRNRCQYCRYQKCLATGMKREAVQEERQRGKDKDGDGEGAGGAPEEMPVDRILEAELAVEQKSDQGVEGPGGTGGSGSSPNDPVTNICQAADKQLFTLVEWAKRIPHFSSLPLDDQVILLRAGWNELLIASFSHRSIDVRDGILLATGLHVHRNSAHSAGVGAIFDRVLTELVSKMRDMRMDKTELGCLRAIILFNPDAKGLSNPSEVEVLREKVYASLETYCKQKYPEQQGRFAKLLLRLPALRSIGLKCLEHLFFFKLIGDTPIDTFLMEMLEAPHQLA
Method: ATG_TRANS is a cell-based, multiplexed-readout assay that uses HepG2, a human liver cell line, with measurements taken at 24 hours after chemical dosing in a 24-well plate.ATG_RXRb_TRANS is one of 30 assay component(s) measured or calculated from the ATG_TRANS assay. It is designed to make measurements of mRNA induction, a form of inducible reporter, as detected with fluorescence intensity signals by Reverse transcription polymerase chain reaction (RT-PCR) and Capillary electrophoresis technology.Data from the assay component ATG_RXRb_TRANS was analyzed into 1 assay endpoint. This assay endpoint, ATG_RXRb_TRANS, was analyzed in the positive analysis fitting direction relative to DMSO as the negative control and baseline of activity. Using a type of inducible reporter, measures of mRNA for gain-of-signal activity can be used to understand the reporter gene at the transcription factor-level as they relate to the gene RXRB. Furthermore, this assay endpoint can be referred to as a primary readout, because this assay has produced multiple assay endpoints where this one serves a reporter gene function. To generalize the intended target to other relatable targets, this assay endpoint is annotated to the nuclear receptor intended target family, where the subfamily is non-steroidal.
Human liver HepG2 cells are transiently transfected with multiple reporter transcription units (MRTUs) in 6-well plates using FuGene 6 reagent (Roche; 3 ml FuGene/1 mg DNA). The MRTU constructs are regulated by a cis-regulating element (promoter). […] A major difference between the CIS and TRANS system is that in CIS activities of endogenous TFs are measured, whereas the TRANS assay evaluates changes in activities of exogenous, chimeric NR-Gal4 proteins. […] At the end of 24 hour incubation, total RNA was isolated using TriZol reagent (Invitrogen). The isolated RNA is then reverse-transcribed using oligo(dT) primer and Mo-MLV reverse transcriptase (Invitrogen) with DNAse I (Ambion) treatment for 30 min. The one-tenth of the produced cDNA was amplified by PCR using Taq DNA polymerase (Invitrogen) and two reporter sequence-specific primers. The PCR products were fluorescently labeled by primer extension with 6-arboxyfluorescein (6-FAM) 5'-labeled reporter sequence-specific primer (2 min at 95 C, 20 s at 68 C and 10 min at 72 C) and these products were digested with 5U of HpaI (New England Biolabs) for 2h at 37 C. The fragments were purified using Qiaquick PCR columns (Qiagen), analyzed on an ABI 3130xL genetic analyzer (Applied Biosystems) with peak positions identified by using a set of X-rhodamine (ROX)-labeled MapMarker1000 molecular weight standards (BioVentures). The raw capillary electrophoresis data was processed using Attagraph software (Attagene).

Structure (SMILES)	outcome	AC50
CCOP(=O)(OCC)OCC	inactive	–
Nc1ccccc1C(=O)OCCc1ccccc1	–	33.4 µM (active)
O=C(CCl)c1ccccc1	–	33.4 µM (active)
O=C(O)c1cc[c]([Hg][Cl])cc1	–	53.8 µM (active)
CC(=O)c1cc2c(cc1C)C(C)(C)C(C)CC2(C)C (stereo not given)	–	5.85 µM (active)
CCN(CC)C(=S)S	inactive	–
c1ccc(P(c2ccccc2)c2ccccc2)cc1	–	38.6 µM (active)
CCCCCc1cc(O)cc(O)c1	inactive	–
CSc1nc(N=[N+]=[N-])nc(NC(C)C)n1	inactive	–
O=c1[nH]c(Cl)c(Cl)cc1Cl	inactive	–
O=S(=O)(O)O	inactive	–
Nc1c(Cl)c(Cl)c(Cl)c(Cl)c1Cl	–	28.6 µM (active)
Nc1ccc([N+](=O)[O-])cc1N	inactive	–
CC=Cc1ccc2c(c1)OCO2	inactive	–
CCCOC(=O)c1ccccc1C(=O)OCCC	–	76.1 µM (active)
CC(C)c1ccc(O)cc1	–	74.9 µM (active)
CCCCOC(=O)CCC(=O)OCCCC	inactive	–
CCC(C)c1cc(C(C)(C)C)cc(-n2nc3ccccc3n2)c1O (stereo not given)	–	8.72 µM (active)
CCOP(=O)(OCC)Oc1ccc([N+](=O)[O-])cc1	inactive	–
Nc1cc(Cl)cc(Cl)c1	inactive	–

Structure (SMILES)	outcome	AC50
CCC(Br)(CC)C(=O)NC(N)=O	inactive	–
CCC(=O)c1ccc(Cl)cc1	inactive	–
CCC(C)c1cc([N+](=O)[O-])cc([N+](=O)[O-])c1OC(=O)C=C(C)C (stereo not given)	inactive	–
Cc1ccc(C)c2ccccc12	–	83.3 µM (active)
S=c1[nH]c2ccccc2[nH]1	inactive	–
COc1cc(OC)nc(Oc2cccc(Oc3nc(OC)cc(OC)n3)c2C(=O)O)n1	inactive	–
CC(C)[C@@H](C(=O)O[C@@H](C#N)c1cccc(Oc2ccccc2)c1)c1ccc(Cl)cc1	inactive	–
CN(C)CCC#N	inactive	–
N#CCCCl	inactive	–
CC(C)(c1cc(Cl)c(O)c(Cl)c1)c1cc(Cl)c(O)c(Cl)c1	–	9.09 µM (active)
Nc1ccccc1C(=O)Oc1ccc2ccccc2c1	inactive	–
COC(C)(C)CCC[C@H](C)C/C=C/C(C)=C/C(=O)OC(C)C	inactive	–
O=C(CCN1CC1)OCC(CO)(COC(=O)CCN1CC1)COC(=O)CCN1CC1	inactive	–
O=C1C(Cl)=C(Cl)C(=O)C(Cl)=C1Cl	inactive	–
Cl/C=C\CCl	inactive	–
CC(C)(C)C(O)C(Oc1ccc(-c2ccccc2)cc1)n1cncn1 (stereo not given)	inactive	–
CCCCCCCCCCCC#N	–	44.5 µM (active)
C=CCc1ccc(OC(=O)Cc2ccccc2)c(OC)c1	inactive	–
NNc1ccccc1	inactive	–
C=C(Cl)CCl	inactive	–
